Laboratory results as given in PubChem BioAssay (Tox21).
Results filed as inconclusive are left out. The source made the active and inactive calls. Unless noted, the call rests on the fitted dose curve; in most records, active means well fitted curve in the direction sought with a large enough effect in the repeat runs; inconclusive means weak or mixed curves; inactive means no such curve, though single readings can be large; an effect the other way counts as inactive or inconclusive.

What was measured:
[1] = A CellTox Green Cytotoxicity Assay to monitor cytotoxicity in HEK293 cells - 32 hour (AID 1224881); further: nearly all actives have a fitted effect of over 40% in size
In short: (§1)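 Fluorescence intensity, read at 0, 8, 16, 24, 32 and 40 h of compound treatment, reflected dye binding to DNA of dead HEK293 cells; compounds (23 nL, DMSO) were added 5 h after plating cells with reagent.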

[2] = A CellTox Green Cytotoxicity Assay to monitor cytotoxicity in HepG2 cells - 0 hour (AID 1224882); further: nearly all actives have a fitted effect of over 35% in size
In short: (§2)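 Using 1536-well format, dye-containing HepG2 suspension was seeded, allowed 5 h at 37 C/5% CO2, dosed by pintool with compounds, positive and negative controls, and imaged for fluorescence across 40 h.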

[3] = A CellTox Green Cytotoxicity Assay to monitor cytotoxicity in HepG2 cells - 32 hour (AID 1224883); further: nearly all actives have a fitted effect of over 50% in size
In short: as §2

[4] = A CellTox Green Cytotoxicity Assay to monitor cytotoxicity in HEK293 cells - 8 hour (AID 1224884); further: nearly all actives have a fitted effect of over 35% in size
In short: as §1

[5] = qHTS RealTime-Glo MT Cell Viability Assay in HepG2 cells - 16 hour (AID 1224885); further: nearly all actives have a fitted effect of over 50% in size
In short: (§3)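 Cells + NanoLuc/prosubstrate dispensed (600 cells/well) → 5 h at 37 C/5% CO2 → compounds in DMSO transferred → 40 h incubation at 37 C, luminescence read at 0, 8, 16, 24, 32, 40 h.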

[6] = qHTS RealTime-Glo MT Cell Viability Assay in HEK293 cells - 24 hour (AID 1224886); further: top concentration of the series differs between compounds; nearly all actives have a fitted effect of over 50% in size
In short: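 Tox21 10K qHTS, HEK293, 600 cells/well, RealTime-Glo reagent co-dispensed with cells; 5 h preincubation, compound by pintool, 37 C, luminescence at 0–40 h.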

[7] = qHTS RealTime-Glo MT Cell Viability Assay in HEK293 cells - 8 hour (AID 1224887); further: top concentration of the series differs between compounds; nearly all actives have a fitted effect of over 50% in size
In short: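 Viable HEK293 cells reduce a cell-permeant prosubstrate; the product diffuses out and is consumed by NanoLuc in the medium to give light. Compounds went in after a 5 h incubation and plates were read over the treatment course.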

[8] = A CellTox Green Cytotoxicity Assay to monitor cytotoxicity in HEK293 cells - 16 hour (AID 1224888); further: nearly all actives have a fitted effect of over 35% in size
In short: as §1

[9] = qHTS RealTime-Glo MT Cell Viability Assay in HepG2 cells - 0 hour (AID 1224889); further: nearly all actives have a fitted effect of over 50% in size
In short: as §3

[10] = A CellTox Green Cytotoxicity Assay to monitor cytotoxicity in HepG2 cells - 8 hour (AID 1224890); further: nearly all actives have a fitted effect of over 45% in size
In short: as §2

[11] = qHTS assay to identify small molecule antagonists of the estrogen receptor alpha (ER-alpha) signaling pathway using the BG1 cell line in the presence of 0.1 nM 17-beta-estradiol - cell viability counter screen (AID 1259241); further: nearly all actives have a fitted effect of over 40% in size
In short: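 Cells were plated and left 24 hr, compounds in DMSO were pinned in, 17beta-estradiol was added to 0.1 nM final, and after 22 hr CellTiter-Fluor reagent was added for 30 min before fluorescence was read.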

[12] = qHTS assay to identify small molecule antagonists of the androgen receptor (AR) signaling pathway using the MDA cell line in the presence of 0.5 nM R1881 - cell viability counter screen (AID 1259242); further: nearly all actives have a fitted effect of over 45% in size
In short: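 Viability of MDA-kb2 cells was multiplexed with the luciferase AR readout; after 16 hr with compounds and R1881 at 0.5 nM final, CellTiter-Fluor fluorescence was recorded.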

[13] = target: Estrogen receptor (Homo sapiens) (UniProt P03372); assay: qHTS assay to identify small molecule antagonists of the estrogen receptor alpha (ER-alpha) signaling pathway using the BG1 cell line in the presence of 0.1 nM 17-beta-estradiol (AID 1259244); further: nearly all actives have a fitted effect of over 50% in size
In short: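 Estradiol at 0.1 nM (final) stimulates the endogenous ER-alpha of VM7Luc4E2 cells carrying an ERE-driven luciferase; compounds are co-incubated 22 h at 37C and luciferase output quantified by luminescence.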

[14] = qHTS assay to identify small molecule HDAC inhibitors (AID 1259364);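 further: wild-type HCT-116 cells with endogenous class I/II HDAC activity; top concentration of the series differs between compounds; nearly all actives have a fitted effect of over 45% in size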
In short: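 Read-out: luminescence of HDAC-Glo I/II reagent, 30 min RT, reflecting class I/II deacetylase activity in whole HCT-116 cells pre-exposed 2 h to DMSO-dissolved compounds.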

[15] = qHTS assay to identify small molecule HDAC inhibitors - cell viability counter screen (AID 1259365)
In short: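 Counter screen in wild-type HCT-116 cells: compounds dissolved in DMSO are pin-transferred onto overnight-plated cells and left 2hr at 37C. ATP-based CellTiter-Glo luminescence then measures viable cells.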

[16] = qHTS assay to identify small molecule agonists of the sonic hedgehog signaling (Shh) pathway - cell viability counter screen (AID 1259366); further: nearly all actives have a fitted effect of over 50% in size
In short: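 Cells are plated at 2,000 per well and left 4hr at 37C, 5% CO2 before compound addition. After 23hr of treatment, CellTiter-Fluor reagent is added for 1hr at 37C and fluorescence is measured.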

[17] = qHTS assay to identify small molecule antagonists of the sonic hedgehog signaling (Shh) pathway - cell viability counter screen (AID 1259367); further: nearly all actives have a fitted effect of over 55% in size
In short: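 NIH/3T3-derived Gli1-Luc reporter cells (2,000 per well) rested 4 hr at 37 C, then received DMSO compounds plus conditioned medium. After 23 hr of treatment, CellTiter-Fluor was added for 1 hr at 37C and fluorescence read.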

[18] = qHTS assay to identify small molecule agonists of the sonic hedgehog signaling (Shh) pathway (AID 1259368; calls by dose curve;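 further: NIH/3T3-derived 3T3Gli1-Luc cells carrying a stable Gli1-driven firefly luciferase reporter; series mostly up to about 92 µM; nearly all actives have a fitted effect of over 15% in size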)
In short: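 A Gli1 transcriptional response element controlled firefly luciferase in 3T3Gli1-Luc cells. Compounds and a positive control were added 4 hr after plating, and cells were incubated a further 24 hr at 37 C before luminescence detection.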

[19] = target: Androgen receptor (Homo sapiens) (UniProt P10275); assay: qHTS assay to identify small molecule antagonists of the androgen receptor (AR) signaling pathway using the MDA cell line in the presence of 0.5 nM R1881 (AID 1259243); further: nearly all actives have a fitted effect of over 50% in size; further: potency means the concentration at half of the fitted maximal effect
In short: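 Reporter cells cultured without CO2 receive test chemicals, then 0.5 nM R1881 final; after 16 hr at 37C, ONE-Glo is added and light output recorded.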

[20] = qHTS assay to identify small molecule phospholipidosis (PLD) inducers (AID 1259344; active means well fitted curve in the direction sought with a large enough effect; an effect the other way counts as inactive or inconclusive)
In short: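 HepG2 cells on collagen I, attached 4 h at 37 C, were co-treated with compound and LipidTOX Red dye for 24 h at 37 C, then fixed with paraformaldehyde plus Hoechst 33342 and imaged by high-content microscopy for phospholipid accumulation.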
On the % scale 0 is the no-effect control and ±100 the full control effect.

Chain of Androgen receptor (Homo sapiens) (P10275 whole entry, looked up): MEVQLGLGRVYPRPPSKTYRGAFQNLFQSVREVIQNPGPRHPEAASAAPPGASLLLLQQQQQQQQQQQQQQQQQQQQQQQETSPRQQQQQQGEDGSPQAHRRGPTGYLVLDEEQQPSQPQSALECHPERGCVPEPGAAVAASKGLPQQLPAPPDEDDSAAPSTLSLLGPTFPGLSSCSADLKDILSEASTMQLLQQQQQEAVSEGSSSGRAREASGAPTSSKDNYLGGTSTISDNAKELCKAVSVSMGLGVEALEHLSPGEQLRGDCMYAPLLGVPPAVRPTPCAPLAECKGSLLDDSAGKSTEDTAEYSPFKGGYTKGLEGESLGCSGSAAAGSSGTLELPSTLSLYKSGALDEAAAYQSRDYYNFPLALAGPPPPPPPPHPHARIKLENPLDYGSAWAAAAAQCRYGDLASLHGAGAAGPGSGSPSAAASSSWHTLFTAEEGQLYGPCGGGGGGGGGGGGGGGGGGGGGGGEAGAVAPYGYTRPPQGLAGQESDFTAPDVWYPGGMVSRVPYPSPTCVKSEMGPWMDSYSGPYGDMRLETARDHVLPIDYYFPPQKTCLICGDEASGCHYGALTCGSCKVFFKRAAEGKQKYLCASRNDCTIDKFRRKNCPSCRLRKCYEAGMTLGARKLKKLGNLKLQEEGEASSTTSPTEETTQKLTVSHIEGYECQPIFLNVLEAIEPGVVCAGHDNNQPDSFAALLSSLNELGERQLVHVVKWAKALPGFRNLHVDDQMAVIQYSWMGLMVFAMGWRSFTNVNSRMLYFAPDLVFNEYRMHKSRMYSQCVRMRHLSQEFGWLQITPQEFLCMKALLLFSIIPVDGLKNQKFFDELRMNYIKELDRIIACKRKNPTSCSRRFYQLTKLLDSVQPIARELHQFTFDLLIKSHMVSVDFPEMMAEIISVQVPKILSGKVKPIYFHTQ
Chain of Estrogen receptor (Homo sapiens) (P03372 whole entry, looked up): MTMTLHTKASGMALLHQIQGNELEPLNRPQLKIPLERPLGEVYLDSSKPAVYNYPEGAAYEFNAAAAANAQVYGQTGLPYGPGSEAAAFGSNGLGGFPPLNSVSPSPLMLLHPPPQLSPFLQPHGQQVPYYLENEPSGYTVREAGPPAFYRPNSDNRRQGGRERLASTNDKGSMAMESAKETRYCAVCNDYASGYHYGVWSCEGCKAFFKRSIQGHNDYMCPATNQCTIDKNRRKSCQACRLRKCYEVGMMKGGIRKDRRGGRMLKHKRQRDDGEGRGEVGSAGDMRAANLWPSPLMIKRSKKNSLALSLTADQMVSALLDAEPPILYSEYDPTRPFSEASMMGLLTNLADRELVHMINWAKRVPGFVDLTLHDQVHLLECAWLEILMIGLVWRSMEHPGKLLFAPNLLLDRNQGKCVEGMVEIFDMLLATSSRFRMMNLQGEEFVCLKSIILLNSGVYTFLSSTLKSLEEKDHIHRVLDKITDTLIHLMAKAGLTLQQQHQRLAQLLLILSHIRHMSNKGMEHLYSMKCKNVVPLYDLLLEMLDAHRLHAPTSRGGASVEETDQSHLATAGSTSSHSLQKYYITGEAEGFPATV

CC(C)CCCO
inactive: outcome [1] | Potency [2] | Potency [3] | outcome [4] | outcome [5] | Potency [6] | Potency [7] | outcome [8] | Potency [9] | outcome [10] | outcome [11] | outcome [12] | outcome [13] | Potency [14] | outcome [15] | Potency [16] | Potency [17] | outcome [18]

CCC1C(=O)OCC1Cc1cncn1C (stereo unspecified)
inactive: outcome [1] | Potency [2] | Potency [3] | outcome [4] | outcome [5] | Potency [6] | Potency [7] | outcome [8] | Potency [9] | outcome [10] | outcome [11] | outcome [12] | outcome [13] | Potency [14] | outcome [15] | Potency [16] | Potency [17] | outcome [18]

O=C(O)Cc1csc(-c2ccc(Cl)cc2)n1
inactive: outcome [1] | Potency [2] | Potency [3] | outcome [4] | outcome [5] | Potency [6] | Potency [7] | outcome [8] | Potency [9] | outcome [10] | outcome [11] | outcome [12] | Potency [19] | outcome [13] | outcome [20] | Potency [14] | outcome [15] | Potency [16]

CC(C)(N)C#N
inactive: outcome [1] | Potency [2] | Potency [3] | outcome [4] | outcome [5] | Potency [6] | Potency [7] | outcome [8] | Potency [9] | outcome [10] | outcome [11] | outcome [12] | outcome [13] | Potency [14] | outcome [15] | Potency [16] | Potency [17] | outcome [18]

CCCCOC(=O)CCC(C)=O
inactive: outcome [1] | Potency [2] | Potency [3] | outcome [4] | outcome [5] | Potency [6] | Potency [7] | outcome [8] | Potency [9] | outcome [10] | outcome [11] | outcome [12] | outcome [13] | Potency [14] | outcome [15] | Potency [16] | Potency [17]

Nc1ccn([C@@H]2O[C@H](CO)[C@@H](O)[C@@H]2O)c(=O)n1
inactive: outcome [1] | Potency [2] | Potency [3] | outcome [4] | outcome [5] | Potency [6] | Potency [7] | outcome [8] | Potency [9] | outcome [10] | outcome [11] | outcome [12] | outcome [13] | Potency [14] | outcome [15] | Potency [16] | Potency [17]

CC(=O)N[C@H]1[C@H]([C@H](O)[C@H](O)CO)OC(C(=O)O)=C[C@@H]1N=C(N)N
inactive: outcome [1] | Potency [2] | Potency [3] | outcome [4] | outcome [5] | Potency [6] | Potency [7] | outcome [8] | Potency [9] | outcome [10] | outcome [11] | outcome [12] | Potency [19] | outcome [13] | outcome [20] | Potency [14] | outcome [15] | Potency [16] | Potency [17] | outcome [18]

CCOC(=O)c1cnc2c(cnn2CC)c1NN=C(C)C
inactive: outcome [1] | Potency [2] | Potency [3] | outcome [4] | outcome [5] | Potency [6] | Potency [7] | outcome [8] | Potency [9] | outcome [10] | outcome [11] | outcome [12] | outcome [13] | outcome [20] | Potency [14] | outcome [15] | Potency [16] | Potency [17] | outcome [18]

Clc1cc(Cl)cc(Cl)c1
inactive: outcome [1] | Potency [2] | Potency [3] | outcome [4] | outcome [5] | Potency [6] | Potency [7] | outcome [8] | Potency [9] | outcome [10] | outcome [11] | outcome [12] | outcome [13] | Potency [14] | outcome [15] | Potency [16] | outcome [18]

CC(C)(C)C(=O)c1ccccc1
inactive: outcome [1] | Potency [2] | Potency [3] | outcome [4] | outcome [5] | Potency [6] | Potency [7] | outcome [8] | Potency [9] | outcome [10] | outcome [11] | outcome [12] | outcome [13] | Potency [14] | outcome [15] | Potency [16] | outcome [18]

CC(C)(C)OC(=O)c1cccc(N)c1
inactive: outcome [1] | Potency [2] | Potency [3] | outcome [4] | outcome [5] | Potency [6] | Potency [7] | outcome [8] | Potency [9] | outcome [10] | outcome [11] | outcome [12] | outcome [13] | Potency [14] | outcome [15] | Potency [16] | Potency [17] | outcome [18]

CCC(C(=O)NC(=O)NC(C)=O)c1ccccc1 (stereo unspecified)
inactive: outcome [1] | Potency [2] | Potency [3] | outcome [4] | outcome [5] | Potency [6] | Potency [7] | outcome [8] | Potency [9] | outcome [10] | outcome [11] | outcome [12] | outcome [13] | PLD induction [20] -2.71% [at 7.66 µM] | Potency [14] | outcome [15] | Potency [16] | Potency [17]

CC(C)(C)C(=O)Oc1ccc(S(=O)(=O)Nc2ccccc2C(=O)NCC(=O)O)cc1
inactive: outcome [1] | Potency [2] | Potency [3] | outcome [4] | outcome [5] | Potency [6] | Potency [7] | outcome [8] | Potency [9] | outcome [10] | outcome [11] | outcome [12] | outcome [13] | outcome [20] | Potency [14] | outcome [15] | Potency [16] | Potency [17] | outcome [18]

C=C(C)C(=O)OCC(O)CO (stereo unspecified)
inactive: outcome [1] | Potency [2] | Potency [3] | outcome [4] | outcome [5] | Potency [6] | Potency [7] | outcome [8] | Potency [9] | outcome [10] | outcome [11] | outcome [12] | Potency [19] | Potency [14] | outcome [15] | Potency [16] | Potency [17] | outcome [18]

Cc1ccc(-c2ccccc2C#N)cc1
inactive: outcome [1] | Potency [2] | Potency [3] | outcome [4] | outcome [5] | Potency [6] | Potency [7] | outcome [8] | Potency [9] | outcome [10] | outcome [11] | outcome [12] | outcome [13] | Potency [14] | outcome [15] | Potency [16] | Potency [17] | outcome [18]
active: Potency [19] 11.9 µM
